Screening data (PubChem)
Compounds with a hit are over-represented: about 4.8% of the library has one in this group of screens.
hgDAF-12 ag – agonists of H. glycines DAF-12 nuclear receptor; activation, % at 6.8 µM; AID 687014; HEK293 GAL4-hgDAF12 UAS-luciferase reporter, agonist luminescence; normalized to butyrate control; 370,000 compounds, 1.8% hits;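 active = activation above a cutoff set at the mean of all screened compounds plus 3 SD, cut at about 10% in these data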;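 note: 0% = DMSO wells and 100% = sodium butyrate wells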
SMARCA2 act – SMARCA2 function activation, primary screen; MG213 cells, MMTV-luciferase reporter, dexamethasone, overnight; activation, % at 9.1 µM; 370,000 compounds, 1% hits; AID 652017; in the data active = activation above about 7.8%;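 note: 0% = vehicle wells and 100% = reference activator wells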
ssDAF-12 act – activators of S. stercoralis DAF-12 nuclear receptor; activation, % at 6.8 µM; HEK293 ssDAF-12/GRIP1 lit1-tk-luc reporter, luminescence; % of 3 µM dafachronic acid response; 370,000 compounds, 1% hits;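 active = activation above the mean over all tested compounds plus 3 SD, cut at about 0.9% in these data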;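 note: 0% = DMSO-only wells and 100% = 3 µM delta7-dafachronic acid wells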
DAX1 inh-1 – DAX1 (NR0B1) inhibition, primary screen. HEK293T StAR-luciferase reporter, SF-1/DAX-1 repression relief. inhibition, % at 6.8 µM. 370,000 compounds, 1.1% hits. AID 652010;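 active = inhibition above the mean over all tested compounds plus 3 SD, cut at about 3.6% in these data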;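 note: 0% = DAX-1 cells with DMSO and 100% = cells lacking DAX-1 with DMSO; higher inhibition means more luminescence from relief of DAX-1 repression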
DAX1 inh-2 – inhibits human nuclear receptor DAX1. P51843. HEK293 Gal4-DAX1 luciferase reporter, luminescence. 340,000 compounds, 0.99% hits. inhibition, % at 6.75 µM;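 active = inhibition above the mean over all tested compounds plus 3 SD, cut at about 4.2% in these data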;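 note: 0% = DAX1-transfected cells with DMSO and 100% = empty-vector control cells with DMSO; inhibition shows as a rise in luminescence from relieved DAX1 repression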
Target sequence (P51843 207-470 limits assumed): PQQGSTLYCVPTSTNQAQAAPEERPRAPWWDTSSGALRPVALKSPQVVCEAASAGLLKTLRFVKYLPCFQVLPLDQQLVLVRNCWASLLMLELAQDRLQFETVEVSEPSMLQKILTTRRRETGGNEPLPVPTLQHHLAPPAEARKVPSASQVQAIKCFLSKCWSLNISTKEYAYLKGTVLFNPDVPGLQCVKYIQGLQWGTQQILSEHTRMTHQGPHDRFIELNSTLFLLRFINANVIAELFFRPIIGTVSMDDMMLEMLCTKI
hcDAF12 agonist – H. contortus DAF-12 activation, primary screen | 370,000 compounds, 1.4% hits | activation, % at 6.8 µM | HEK293 hcDAF-12 lit1-tk-luc reporter, luminescence; 0% DMSO, 100% Δ7-dafachronic acid;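 active = activation above the mean of all tested compounds plus 3 SD, cut at about 5.5% in these data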;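 note: 100% = response to 3 µM Δ7-dafachronic acid high control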
SMARCA2 conf – confirmation of SMARCA2 (BRM) function activators. shares compounds with SMARCA2 act. MG213 cells, MMTV-luciferase with dexamethasone, luminescence, overnight; MG213 cells expressing E1A, Rb sequestered; DMSO wells 0%, reference activator 100%. activation, % at 9.1 µM. 3,500 compounds, 30% hits;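 active = activation above its plate's cutoff, the mean activation of tested wells plus 3 SD, cut at about 7.9% in these data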
VP16 Luc act – GAL4-VP16 reporter activation counter-screen. shares compounds with SMARCA2 act. HEK293 GAL4-VP16 pG5luc reporter, luciferase luminescence; scaled: DMSO wells 0%, SAHA wells 100%. activation, % at 9.1 µM. 3,500 compounds, 41% hits;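 active = activation above the solvent-only control well mean plus 3 SD, averaged across control plates, cut at about 5.2% in these data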
* hit, by the source's call; · = not tested or not shown.

SMILES	hgDAF-12 ag	SMARCA2 act	ssDAF-12 act	DAX1 inh-1	DAX1 inh-2	hcDAF12 agonist	SMARCA2 conf	VP16 Luc act
COc1ccc(N2CCN(c3cncc(C)n3)CC2)cc1	2.2	8.2*	-0.7	0.4	·	0.6	-0.9	2.1
CCOC(=O)c1cccc(NC(=S)NCc2ccc(C)cc2)c1	-4.1	8.0*	-1.6	-0.4	-1.6	-0.1	2.2	0.8
CSc1ccccc1NC(=O)c1cc(C(C)C)on1	5.5	8.0*	0.1	0.6	0.7	6.4*	3.2	7.9*
Cc1nnc(SCC(=O)NC(=O)Nc2ccc3c(c2)OCCO3)s1	1.9	11.0*	-1.8	0.8	2.6	0.7	3.1	-0.4
CCOc1ccc(NC(=O)CSc2nccn2Cc2ccco2)cc1	6.2	11.0*	-0.6	-2.5	1.2	2.0	1.3	4.8
CN1CCCC1CCNc1ccc2oc3ccccc3c(=O)c2c1 (configuration not stated)	7.8	3.7	0.0	2.1	·	2.6	·	·
CCn1c(=O)cc(SCC(=O)Nc2ccc(C)cn2)c2ccccc21	6.9	9.2*	-1.0	-0.6	1.8	1.0	15.4*	0.4
Cc1ccc(SCC(=O)NNC(=O)c2ccccc2)cc1C	-0.2	9.6*	-0.5	0.3	-0.4	-1.1	-3.7	-1.6
CCOCCn1c(CN2CCCCC2)nc2c1c(=O)n(C)c(=O)n2C	0.9	8.1*	-1.6	0.7	0.9	0.7	0.4	-0.3
Cc1ccc(CNC(=O)Nc2ccccc2)cc1	4.8	8.7*	-0.5	1.5	0.1	3.6	5.2	11.3*
O=C(Nc1nnc(-c2cccs2)o1)c1cccc(F)c1	1.7	-1.8	-1.1	-0.5	1.3	1.3	·	·
C/C(=N/NC(=O)c1ccc(Br)o1)c1cccc(NC(=O)c2ccc(C)o2)c1	9.6	12.9*	-0.5	1.4	3.0	1.3	-0.5	2.8
CCOC(=O)Cn1nc(-c2ccc(C)cc2)c2ccccc2c1=O	-4.9	-2.5	-1.6	1.4	-0.5	-1.6	·	·
O=C(C1CCCN(S(=O)(=O)c2cccs2)C1)N1CCc2ccccc2C1 (configuration not stated)	0.7	0.1	-1.2	-0.2	0.1	-0.2	·	·
Cc1ccc(C)c(N(CC(=O)N2CCCCCC2)S(C)(=O)=O)c1	1.0	3.0	-1.0	0.5	2.7	1.1	·	·
Cc1ccc(Nc2ccc(C(=O)O)cc2N)cc1	6.8	9.4*	1.1*	2.6	·	1.8	1.3	9.5*
Cn1cnc2c(=O)sc3ccccc3c21	3.1	-3.6	-1.6	0.1	-1.4	1.4	·	·
Nc1ccccc1C(=O)NCCCN1CCOCC1	0.1	-0.3	-0.5	0.4	1.1	-0.5	·	·
O=C(Nc1cccc(F)c1)NC1CCCCC1	6.0	5.0	0.5	1.7	1.1	0.9	·	·
COc1ccc2oc(C(=O)OCC(=O)N3CCCCC3C)c(C)c2c1 (configuration not stated)	2.5	8.4*	-0.5	2.1	1.4	-0.8	7.4	2.1
CN(C)S(=O)(=O)c1cccc(NC(=O)c2cccc(NS(=O)(=O)c3ccccc3)c2)c1	-7.1	-5.7	-1.6	-1.0	-2.5	-3.2	·	·
COC(=O)c1ccc(-c2ccc(/C=N/N3C(=O)C4C5C=CC(C6CC56)C4C3=O)o2)cc1 (configuration not stated)	7.0	9.0*	-0.7	0.5	-0.8	2.9	1.4	5.9*
CCCC(=O)Nc1nc2ccc(NC(=O)c3ccc(Br)o3)cc2s1	-1.9	2.6	-1.3	-1.4	-1.9	-1.6	·	·
CC(C)C(=O)NNS(=O)(=O)c1ccccc1	1.4	-2.9	-1.3	-0.2	-0.6	-0.8	·	·
O=C(Nc1sc2c(c1C(=O)O)CCC2)c1ccco1	5.0	9.1*	0.0	1.4	1.1	2.1	2.8	4.2
O=C(O)CSc1nc2ccccc2s1	0.1	-2.5	-0.8	0.1	-1.0	0.1	·	·
O=C(NC1CCCC1)C(c1ccc(F)cc1)N1CCC(O)(c2ccc(Cl)cc2)CC1 (configuration not stated)	-0.6	12.8*	-1.2	1.9	·	-0.1	-0.8	-0.8
Cc1cn([C@H]2C[C@H](O)[C@@H](CNC(=O)[C@@H]3C[C@H](F)CN3)O2)c(=O)[nH]c1=O	-0.1	-1.5	-0.8	-0.7	0.8	-0.8	·	·
